# Reference: the supplement of paper PMC8728848
# About 410 targets per protein were measured; listed, in parts, are those with the strongest signals and a random draw of the rest.
# What was measured:
# Experiment in all cases: glycan array binding signal (z-score within array); higher = stronger binding
# Details in all cases: glycan notation: IUPAC condensed, linker removed
# [1] = target: Fuc(a1-2)Gal(b1-3)GalNAc(a1-3)[Fuc(a1-2)]Gal(b1-4)GlcNAc
# Outline: (§1)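 Glycan array data came from 3228 arrays in the Consortium for Functional Glycomics database, and only arrays with an available protein sequence were kept. Glycan names were put into IUPAC-condensed notation, and columns mapping to the same glycan were averaged. The binding signal is a within-array Z-score, averaged across arrays of one protein sequence run at different concentrations or buffers and across linkers. A negative Z-score can be read as non-binding.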
# [2] = target: Fuc(a1-2)Gal(b1-3)GlcNAc(b1-2)Man(a1-3)[Fuc(a1-2)Gal(b1-3)GlcNAc(b1-2)Man(a1-6)]Man(b1-4)GlcNAc(b1-4)[Fuc(a1-6)]GlcNAc
# Outline: as §1
# [3] = target: Fuc(a1-2)Gal(b1-3)GlcNAc(b1-3)Gal(b1-4)Glc
# Outline: as §1
# [4] = target: Fuc(a1-2)Gal(b1-3)GlcNAc(b1-3)[Gal(b1-4)GlcNAc(b1-6)]Gal(b1-4)Glc
# Outline: as §1
# [5] = target: Fuc(a1-2)Gal3S(b1-4)GlcNAc
# Outline: as §1
# [6] = target: Fuc(a1-2)[Gal(a1-3)]Gal(b1-3)GlcNAc(b1-2)Man(a1-3)[Fuc(a1-2)[Gal(a1-3)]Gal(b1-3)GlcNAc(b1-2)Man(a1-6)]Man(b1-4)GlcNAc(b1-4)[Fuc(a1-6)]GlcNAc
# Outline: as §1
# [7] = target: Fuc(a1-2)[Gal(a1-3)]Gal(b1-4)GlcNAc(b1-3)[Fuc(a1-2)[Gal(a1-3)]Gal(b1-4)GlcNAc(b1-6)]GalNAc
# Outline: as §1
# [8] = target: Fuc(a1-2)[Gal(a1-3)]Gal(b1-4)[Fuc(a1-3)]GlcNAc(b1-3)GalNAc
# Outline: as §1
# [9] = target: Fuc(a1-2)[GalNAc(a1-3)]Gal
# Outline: as §1
# [10] = target: Fuc(a1-2)[GalNAc(b1-3)]Gal
# Outline: as §1
# [11] = target: Fuc(a1-3)[Gal(b1-4)]GlcNAc(b1-2)Man
# Outline: as §1
# [12] = target: Fuc(a1-3)[Gal(b1-4)]GlcNAc(b1-3)Gal(b1-4)[Fuc(a1-3)]GlcNAc
# Outline: as §1
# [13] = target: Fuc(a1-3)[Gal(b1-4)]GlcNAc(b1-3)Gal(b1-4)[Fuc(a1-3)]GlcNAc(b1-3)Gal(b1-4)[Fuc(a1-3)]GlcNAc
# Outline: as §1
# [14] = target: Fuc(a1-3)[Gal(b1-4)]GlcNAc(b1-3)GalNAc
# Outline: as §1
# Fuc(a1-4)GlcNAc = target: Fuc(a1-4)GlcNAc
# Outline: as §1
# Gal(a1-3)Gal(b1-3)GlcNAc = target: Gal(a1-3)Gal(b1-3)GlcNAc
# Outline: as §1
# [15] = target: Gal(a1-3)Gal(b1-4)GlcNAc(b1-2)Man(a1-3)[Gal(a1-3)Gal(b1-4)GlcNAc(b1-2)Man(a1-6)]Man(b1-4)GlcNAc(b1-4)GlcNAc
# Outline: as §1
# [16] = target: Gal(a1-3)[Gal(a1-4)]Gal(b1-4)GlcNAc
# Outline: as §1
# [17] = target: Gal(b1-3)GalNAc(b1-4)[Neu5Ac(a2-3)]Gal(b1-4)Glc
# Outline: as §1
# Gal(b1-3)GlcNAc(b1-2)Man = target: Gal(b1-3)GlcNAc(b1-2)Man
# Outline: as §1
# [18] = target: Gal(b1-3)GlcNAc(b1-2)Man(a1-3)[GlcNAc(b1-4)][Gal(b1-3)GlcNAc(b1-2)Man(a1-6)]Man(b1-4)GlcNAc(b1-4)GlcNAc
# Outline: as §1
# [19] = target: Gal(b1-3)GlcNAc(b1-3)Gal(b1-3)GlcNAc
# Outline: as §1
# Gal(b1-4)Glc = target: Gal(b1-4)Glc
# Outline: as §1
# Gal(b1-4)GlcNAc(b1-2)Man = target: Gal(b1-4)GlcNAc(b1-2)Man
# Outline: as §1
# [20] = target: Gal(b1-4)GlcNAc(b1-2)[Gal(b1-4)GlcNAc(b1-4)]Man(a1-3)[Gal(b1-4)GlcNAc(b1-2)Man(a1-6)]Man(b1-4)GlcNAc(b1-4)GlcNAc
# Outline: as §1
binder,measurement,setting,value
SP16665A-bot-344-23-344 (Bacteroides ovatus) (protein) SDNEFPDFDYQTVYFANQYGLRTIELGESEFVDNTLDNQHKMVIKAAWGGGYTNRNNVVINFKVDESLCDNLYFKDTDQPLVPMPASYYTLASDRIAIPKGQIMAGVEVQLTDDFFADEKSISENYVIPLLMTNVQGADSILQGKPVVENPVLTNAGDWSILPQNFVLYAVKYVNPWHGEYLRRGIDHATVAGTSKDIIRHEQFVENDEVVNISTKSMKDNLLTLKTKDESGKDISYTVRLSFAEDGSCTVHSGSQNVVVSGSGKFVSKGEKNSLGGKDRNAIYLDYTVNLTDNNIQLATKDTLVLRTRNVYGGKSLEVVRK,glycan array binding signal (z-score),[1],-0.235
same,glycan array binding signal (z-score),[2],0.285
same,glycan array binding signal (z-score),[3],-0.208
same,glycan array binding signal (z-score),[4],-0.461
same,glycan array binding signal (z-score),[5],0.29
same,glycan array binding signal (z-score),[6],-0.333
same,glycan array binding signal (z-score),[7],8.34
same,glycan array binding signal (z-score),[8],-0.571
same,glycan array binding signal (z-score),[9],-0.372
same,glycan array binding signal (z-score),[10],-0.266
same,glycan array binding signal (z-score),[11],0.187
same,glycan array binding signal (z-score),[12],-0.237
same,glycan array binding signal (z-score),[13],0
same,glycan array binding signal (z-score),[14],-0.329
same,glycan array binding signal (z-score),Fuc(a1-4)GlcNAc,19.1
same,glycan array binding signal (z-score),Gal(a1-3)Gal(b1-3)GlcNAc,0.959
same,glycan array binding signal (z-score),[15],0.709
same,glycan array binding signal (z-score),[16],1.28
same,glycan array binding signal (z-score),[17],-0.5
same,glycan array binding signal (z-score),Gal(b1-3)GlcNAc(b1-2)Man,2.76
same,glycan array binding signal (z-score),[18],-0.153
same,glycan array binding signal (z-score),[19],0.024
same,glycan array binding signal (z-score),Gal(b1-4)Glc,-0.451
same,glycan array binding signal (z-score),Gal(b1-4)GlcNAc(b1-2)Man,1.02
same,glycan array binding signal (z-score),[20],-0.051
